Our source for the Potency and outcome values is PubChem BioAssay (Tox21).

A short description of assay [1]: qHTS assay to identify aromatase inhibitors - cell viability counter screen (AID 743084;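 note: cells stimulated with testosterone during compound exposure; nearly all actives have a fitted effect of over 55% in size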; note: potency is the fitted concentration of half-maximal effect). (In general: In qHTS, concentration-response curves come from the screen itself.)
Assay [2] concerns the target Aryl hydrocarbon receptor (Homo sapiens) (UniProt P35869). Put plainly: qHTS assay to identify small molecule that activate the aryl hydrocarbon receptor (AhR) signaling pathway (AID 743085).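 Note: HG2L7.5c1 human HepG2 liver cells with stably integrated DRE-driven firefly reporter; series mostly up to about 70 µM; nearly all actives have a fitted effect of over 15% in size.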 The essentials: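 24 h compound exposure, 37C, HepG2-derived HG2L7.5c1 cells with DRE-responsive luciferase. Readouts: fluorescence viability, then luminescence at room temperature after 30 min.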

Assay [3] is described as follows: qHTS assay to identify small molecule antagonists of the peroxisome proliferator-activated receptor gamma (PPARg) signaling pathway - cell viability counter screen (AID 743194). Note: nearly all actives have a fitted effect of over 55% in size. The essentials: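 Cytotoxicity counter screen in PPARg-bla HEK293H cells, same wells as reporter assay. Compounds plus 50 nM rosiglitazone (final) for 17 h at 37 C, then viability read by CellTiter-Glo luminescence.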

The nature of assay [4]: qHTS assay for small molecule agonists of the antioxidant response element (ARE) signaling pathway (AID 743202; active = well fitted activation curve with a large enough effect in the signal ratio in the repeat runs, not every such curve was filed as active; the % refers to the signal ratio). The essentials:
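HepG2 ARE-bla reporter line, 2,000 cells/well; 5 h preincubation 37 C/5% CO2; compound (DMSO) 16 h 37 C; B/G FRET substrate 2 h RT; fluorescence intensity.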

A short description of assay [5]: qHTS assay for small molecule agonists of the antioxidant response element (ARE) signaling pathway - cell viability counter screen (AID 743203; calls by dose curve; note: nearly all actives have a fitted effect of over 55% in size). The essentials:
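Parallel cytotoxicity read-out for the ARE-bla screen: HepG2 reporter cells, 16 hrs with compounds, then CellTiter-Glo luminescence.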

Assay [6] concerns the target Peroxisome proliferator-activated receptor delta (Homo sapiens) (UniProt Q03181). Description: qHTS assay to identify small molecule agonists of the peroxisome proliferator-activated receptor delta (PPARd) signaling pathway (AID 743212; calls by dose curve). The essentials:
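Read-out: beta-lactamase FRET fluorescence after 2 h room-temperature incubation with LiveBLAzer B/G substrate. Cells were HEK293H carrying a UAS-bla reporter for PPARd, treated at 37 C with DMSO-dissolved compounds.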

Assay [7] in a line: qHTS assay to identify small molecule antagonists of the peroxisome proliferator-activated receptor delta (PPARd) signaling pathway - cell viability counter screen (AID 743213). Note: nearly all actives have a fitted effect of over 50% in size. The procedure, abridged: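 Agonist-stimulated (L165041, 300 nM final) HEK293H PPARd UAS-bla cells are exposed to compounds for 17 h at 37 C, and ATP-based luminescence (CellTiter-Glo) from the same wells reports cytotoxicity.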

For assay [8], the target named is Peroxisome proliferator-activated receptor delta (Homo sapiens) (UniProt Q03181). Put plainly: qHTS assay to identify small molecule antagonists of the peroxisome proliferator-activated receptor delta (PPARd) signaling pathway (AID 743215; active = well fitted inhibition curve with a large enough effect in the signal ratio in the repeat runs, not every such curve was filed as active; the % refers to the signal ratio; note: series mostly up to about 62 µM). The procedure, abridged: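 Screen format: qHTS, antagonist mode. HEK293H PPARd-bla cells received compound and 300 nM L165041 (final), 17 h, 37 C. Beta-lactamase detected via FRET substrate fluorescence, 2 h, room temperature.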

A short description of assay [9]: qHTS assay to identify small molecule agonists of the farnesoid-X-receptor (FXR) signaling pathway - cell viability counter screen (AID 743218). Note: nearly all actives have a fitted effect of over 45% in size. The procedure, abridged: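 Same-well cytotoxicity check on FXR-UAS-bla HEK 293T cells: 5 h attachment, 16 h compound at 37 C, CellTiter-Glo luminescence read at room temperature after 30 min.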
A short description of assay [10]: qHTS assay to identify small molecule antagonists of the farnesoid-X-receptor (FXR) signaling pathway - cell viability counter screen (AID 743221; active = well fitted cell-killing curve with a large enough effect in the repeat runs, not every such curve was filed as active; note: nearly all actives have a fitted effect of over 50% in size). The essentials:
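In GeneBLAzer FXR-UAS-bla HEK 293T cells stimulated with 50 uM chenodeoxycholic acid (final), compounds acted for 16 h at 37 C. Viability was assessed afterwards by CellTiter-Glo luminescence.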

Assay [11] has as its target Vitamin D3 receptor (Homo sapiens) (UniProt P11473). Description: qHTS assay to identify small molecule agonists of the vitamin D receptor (VDR) signaling pathway (AID 743222; calls by dose curve). The essentials: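 Using LiveBLAzer B/G FRET detection, agonism was scored in VDR-bla cells exposed overnight (16 h, 37C) to DMSO-dissolved compounds; substrate incubation was 2 h at room temperature.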

Assay [12] is described as follows: qHTS assay for small molecule activators of the heat shock response signaling pathway - cell viability counter screen (AID 743209). Note: nearly all actives have a fitted effect of over 50% in size. The procedure, abridged:
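To flag cytotoxic compounds, HSE-bla HeLa cells plated at 1500 cells/well were dosed for 5 h at 37 C, followed by the reporter FRET read and then CellTiter-Glo, with luminescence recorded 30 min after reagent addition.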

Assay [13] in a line: qHTS assay for small molecule activators of the heat shock response signaling pathway (AID 743210; active = well fitted activation curve with a large enough effect in the signal ratio in the repeat runs, with a control signal flat, not every such curve was filed as active; the % refers to the signal ratio;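 note: HeLa cells with beta-lactamase reporter driven by heat shock elements; series mostly up to about 63 µM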). The procedure, abridged:
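Beta-lactamase reporter read-out: FRET substrate fluorescence after 2.5 h at RT, following 5 h compound treatment at 37 C of HeLa cells carrying HSE-driven bla reporter; quantitative HTS format.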

A short description of assay [14]: qHTS assay to identify small molecule agonists of the peroxisome proliferator-activated receptor delta (PPARd) signaling pathway - cell viability counter screen (AID 743211). Note: nearly all actives have a fitted effect of over 55% in size. The procedure, abridged: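 Luminescent ATP viability assay (CellTiter-Glo, 30 min RT) in UAS-bla HEK293H cells carrying the PPAR delta reporter construct, 3000 cells/well, after a 17 h compound treatment at 37 C.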

Assay [15] addresses Bile acid receptor (Homo sapiens) (UniProt Q96RI1). Put plainly: qHTS assay to identify small molecule agonists of the farnesoid-X-receptor (FXR) signaling pathway (AID 743220; active = well fitted activation curve with a large enough effect in the signal ratio in the repeat runs, not every such curve was filed as active; the % refers to the signal ratio). The essentials: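 FXR-UAS-bla HEK 293T cells carrying a UAS-driven beta-lactamase reporter were plated for 5 h at 37C/5% CO2, then exposed to DMSO-dissolved Tox21 10K compounds for 16 h at 37C. A LiveBLAzer B/G FRET substrate was loaded for 2 h at room temperature before fluorescence reading.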

Assay [16] has as its target Vitamin D3 receptor (Homo sapiens) (UniProt P11473). Description: qHTS assay to identify small molecule antagonists of the vitamin D receptor (VDR) signaling pathway (AID 743223; active = well fitted inhibition curve with a large enough effect in the signal ratio in the repeat runs, not every such curve was filed as active; the % refers to the signal ratio). The essentials:
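Agonist 1alpha,25-dihydroxyvitamin D3 (3 nM in well) was added with each compound to VDR-bla cells preincubated 4 h. Cells stood 16 h at 37C, then FRET substrate 2 h at room temperature; fluorescence intensity recorded.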

Assay [17] in a line: qHTS assay to identify small molecule that activate the aryl hydrocarbon receptor (AhR) signaling pathway - cell viability counter screen (AID 743086). Note: potency is the fitted concentration of half-maximal effect; nearly all actives have a fitted effect of over 45% in size. The essentials: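 HepG2-AhR-luc (HG2L7.5c1) cells, 4000/well, treated 24 h at 37 C with compound; viability measured as CellTiter-Fluor fluorescence after 30 min in the same wells as the luciferase read.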
Assay [18] deals with Peroxisome proliferator-activated receptor gamma (Homo sapiens) (UniProt P37231). Description: qHTS assay to identify small molecule agonists of the peroxisome proliferator-activated receptor gamma (PPARg) signaling pathway (AID 743094; active = well fitted activation curve with a large enough effect in the signal ratio in the repeat runs, not every such curve was filed as active; the % refers to the signal ratio). The procedure, abridged:
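Fluorescence-based beta-lactamase readout in HEK293H PPARg UAS-bla cells after 17 h compound exposure (37C) and 1 h B/G FRET substrate incubation at room temperature.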

Assay [19] has the same target. Put plainly: qHTS assay to identify small molecule antagonists of the peroxisome proliferator-activated receptor gamma (PPARg) signaling pathway (AID 743191; calls by dose curve; note: series mostly up to about 63 µM; nearly all actives have a fitted effect of over 30% in size). The procedure, abridged: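 GeneBLAzer PPARg UAS-bla HEK293H cells, 5 h post-plating, exposed to compounds 17 h at 37C. LiveBLAzer B/G FRET substrate added for 1 h at room temperature; beta-lactamase reporter read by fluorescence intensity.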

Inconclusive results are not listed. Activity calls are given as the source filed them. Unless noted, calls come from the whole dose curve; as a rule, active = well fitted curve in the direction sought with a large enough effect in the repeat runs; inconclusive = weak or mixed curves; inactive = no such curve, though single readings can be large; an effect the other way counts as inactive or inconclusive.

Peroxisome proliferator-activated receptor delta (Homo sapiens), sequence (Q03181 whole entry, looked up): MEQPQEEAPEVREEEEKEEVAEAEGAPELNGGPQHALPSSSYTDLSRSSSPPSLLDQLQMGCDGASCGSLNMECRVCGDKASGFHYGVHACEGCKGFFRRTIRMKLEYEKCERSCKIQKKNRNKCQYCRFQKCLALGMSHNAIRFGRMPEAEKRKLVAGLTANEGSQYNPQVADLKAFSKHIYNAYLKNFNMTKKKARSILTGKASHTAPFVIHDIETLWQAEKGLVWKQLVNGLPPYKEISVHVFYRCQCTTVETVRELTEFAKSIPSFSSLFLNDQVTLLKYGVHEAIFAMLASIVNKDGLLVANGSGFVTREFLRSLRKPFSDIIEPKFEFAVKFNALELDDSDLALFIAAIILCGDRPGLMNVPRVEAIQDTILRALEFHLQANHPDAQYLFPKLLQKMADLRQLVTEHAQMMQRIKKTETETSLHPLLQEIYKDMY
Peroxisome proliferator-activated receptor gamma (Homo sapiens), sequence (P37231 whole entry, looked up): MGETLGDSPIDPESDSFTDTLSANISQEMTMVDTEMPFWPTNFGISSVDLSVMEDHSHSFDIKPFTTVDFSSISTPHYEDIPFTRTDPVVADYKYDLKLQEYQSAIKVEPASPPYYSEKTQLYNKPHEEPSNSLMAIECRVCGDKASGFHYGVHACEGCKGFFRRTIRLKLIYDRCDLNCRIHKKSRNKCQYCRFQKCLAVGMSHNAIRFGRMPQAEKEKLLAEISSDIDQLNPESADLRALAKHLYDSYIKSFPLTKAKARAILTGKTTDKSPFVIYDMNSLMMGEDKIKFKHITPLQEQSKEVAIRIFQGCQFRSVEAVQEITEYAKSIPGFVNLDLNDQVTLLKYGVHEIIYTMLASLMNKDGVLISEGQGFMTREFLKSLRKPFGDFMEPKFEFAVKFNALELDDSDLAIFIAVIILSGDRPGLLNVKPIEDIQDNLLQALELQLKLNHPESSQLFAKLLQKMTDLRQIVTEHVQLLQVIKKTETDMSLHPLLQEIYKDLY
Aryl hydrocarbon receptor (Homo sapiens), sequence (P35869 whole entry, looked up): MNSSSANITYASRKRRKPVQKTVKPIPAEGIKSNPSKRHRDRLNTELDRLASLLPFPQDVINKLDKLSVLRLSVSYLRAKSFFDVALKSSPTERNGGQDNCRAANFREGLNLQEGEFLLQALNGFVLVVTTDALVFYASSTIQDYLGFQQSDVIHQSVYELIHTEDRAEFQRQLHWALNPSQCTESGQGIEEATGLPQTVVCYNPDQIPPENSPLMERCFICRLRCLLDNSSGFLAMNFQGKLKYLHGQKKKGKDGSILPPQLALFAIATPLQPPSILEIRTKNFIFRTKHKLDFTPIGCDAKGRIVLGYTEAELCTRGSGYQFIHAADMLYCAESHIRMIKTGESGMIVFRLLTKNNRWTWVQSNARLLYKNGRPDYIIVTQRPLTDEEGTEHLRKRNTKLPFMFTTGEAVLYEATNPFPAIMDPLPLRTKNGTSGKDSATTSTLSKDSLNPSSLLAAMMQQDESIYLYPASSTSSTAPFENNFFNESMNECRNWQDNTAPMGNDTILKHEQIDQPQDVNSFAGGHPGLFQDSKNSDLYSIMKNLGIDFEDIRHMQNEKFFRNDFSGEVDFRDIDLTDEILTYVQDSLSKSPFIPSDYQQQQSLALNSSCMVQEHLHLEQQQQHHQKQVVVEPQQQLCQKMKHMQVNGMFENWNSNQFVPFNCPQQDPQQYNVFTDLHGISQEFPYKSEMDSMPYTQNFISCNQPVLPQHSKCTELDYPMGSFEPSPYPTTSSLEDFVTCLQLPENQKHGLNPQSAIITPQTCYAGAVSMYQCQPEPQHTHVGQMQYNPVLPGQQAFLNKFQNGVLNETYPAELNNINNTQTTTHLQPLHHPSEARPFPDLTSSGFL
Vitamin D3 receptor (Homo sapiens), sequence (P11473 whole entry, looked up): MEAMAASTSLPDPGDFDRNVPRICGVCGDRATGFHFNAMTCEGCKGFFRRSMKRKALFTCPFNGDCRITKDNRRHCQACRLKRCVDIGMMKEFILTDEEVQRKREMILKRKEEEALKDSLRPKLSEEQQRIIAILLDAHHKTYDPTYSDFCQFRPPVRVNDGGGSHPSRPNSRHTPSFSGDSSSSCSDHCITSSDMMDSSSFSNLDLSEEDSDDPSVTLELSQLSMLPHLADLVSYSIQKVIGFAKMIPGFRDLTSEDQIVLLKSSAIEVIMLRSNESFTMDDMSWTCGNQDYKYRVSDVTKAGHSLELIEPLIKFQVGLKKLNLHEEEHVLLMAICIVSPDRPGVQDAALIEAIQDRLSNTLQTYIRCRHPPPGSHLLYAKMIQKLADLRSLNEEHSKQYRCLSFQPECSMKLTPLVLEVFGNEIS
Bile acid receptor (Homo sapiens), sequence (Q96RI1 whole entry, looked up): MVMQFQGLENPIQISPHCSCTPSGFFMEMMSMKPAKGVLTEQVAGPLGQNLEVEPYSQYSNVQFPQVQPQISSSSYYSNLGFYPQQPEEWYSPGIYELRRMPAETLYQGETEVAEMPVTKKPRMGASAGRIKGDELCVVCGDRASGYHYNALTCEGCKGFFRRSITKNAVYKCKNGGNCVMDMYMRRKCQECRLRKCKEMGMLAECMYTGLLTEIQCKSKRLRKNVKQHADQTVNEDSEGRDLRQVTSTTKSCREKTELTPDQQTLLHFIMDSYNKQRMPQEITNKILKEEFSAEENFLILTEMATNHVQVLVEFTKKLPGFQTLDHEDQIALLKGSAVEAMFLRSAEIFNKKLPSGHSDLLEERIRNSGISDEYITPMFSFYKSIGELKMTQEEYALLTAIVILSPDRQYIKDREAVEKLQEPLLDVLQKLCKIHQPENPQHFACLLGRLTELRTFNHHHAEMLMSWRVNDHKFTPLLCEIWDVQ

`C1CCCCCCCCCCC1`: the Potency result in [1], in [2], in assay [3], in assay [4], in assay [7] and in assay [10] was “inactive” each time. Moreover, the outcome in assay [5], in [6], in assay [8], in assay [9] and in assay [11] was inactive.

Turning to `CC(C)CCOC(=O)CC(C)C`, the Potency entry in assay [1], in assay [2], in assay [3], in assay [4], in [14] and in [7] was “inactive” in each case. Also, the Potency result in assay [10] was “inactive”. The compound was called inactive in assay [5], in assay [12], in assay [13], in [6], in assay [8] and in [15]. In addition, the result in [11] was inactive.

As for `Cn1cnc2c(=O)[nH]c(N)nc21`, the Potency result in assay [1], in assay [2], in [3], in assay [4], in assay [14] and in assay [7] was “inactive” throughout. The result in [5], in [12], in assay [13], in assay [6], in assay [8] and in assay [9] was inactive. The result in assay [11] and in assay [16] was inactive.

`COC(=O)C1=C(C)NC(C)=C(C(=O)OCC(C)=O)C1c1ccccc1[N+](=O)[O-]` (stereo not drawn): the Potency was 26.6 µM (active) in assay [1] and 29.8 µM (active) in assay [17]. The compound was called inactive in [18], in assay [19], in assay [5], in assay [12], in assay [13] and in assay [6]. Moreover, the compound was called inactive in [8], in assay [9], in assay [15], in [11] and in assay [16]. Also, the Potency entry in [3], in assay [4], in assay [14], in assay [7] and in assay [10] was “inactive” in each case.

In the case of `COc1cccc(Br)c1`, the Potency result in assay [1], in assay [2], in [4], in [14], in assay [7] and in [10] was “inactive” throughout. The result in assay [18], in [5], in assay [12], in assay [13], in assay [6] and in assay [8] was inactive. Moreover, the call in [11] was inactive.

For `CC(=O)N[C@@H](CCC(N)=O)C(=O)O`, the Potency entry in assay [1], in assay [2], in assay [3], in assay [4], in [14] and in assay [7] was “inactive” throughout. Also, the Potency result in assay [10] is “inactive”. In addition, the outcome in assay [18], in assay [5], in assay [13], in [6], in assay [8] and in assay [11] was inactive.

`OC/C=C/c1ccccc1`: the Potency entry in [1], in assay [2], in [3], in assay [4], in assay [14] and in [7] was “inactive” in each case. Further, the Potency result in [10] was “inactive”. In addition, the call in assay [5], in assay [12], in assay [13], in assay [6], in [9] and in assay [11] was inactive. Moreover, in [16], the compound was called inactive.

On to `C#CC(O)CCCCC` (stereo not drawn), for which the Potency result in [1], in [2], in [3], in [4], in assay [14] and in [7] was “inactive” throughout. The Potency entry in [10] is “inactive”. Moreover, the compound was classed as inactive in assay [18], in [5], in assay [12], in assay [6] and in assay [9].

As for `CC(C)(O)C(=O)c1ccc(OCCO)cc1`, the Potency entry in assay [1], in assay [2], in assay [4], in [14], in assay [7] and in assay [10] was “inactive” throughout. Moreover, the compound was classed as inactive in assay [5], in assay [12], in assay [13] and in assay [6].

As to `C=C(C)C(=O)NCCCN(C)C`, the Potency result in assay [1], in assay [2], in assay [3], in [4], in assay [14] and in [7] was “inactive” each time. Also, the Potency entry in assay [10] is “inactive”. The call in [19], in [5], in assay [12], in assay [6], in [9] and in assay [11] was inactive. The call in assay [16] was inactive.
